Pf growth 96h: P. falciparum growth inhibition at 96 hour, primary screen for plastid delayed-death inhibitors. Potency, µM (highest dose often 28.7 µM), for inactives: at the highest dose activity change, negative = inhibition, most hits filed as inhibitors. 320,000 compounds, 6.9% hits. P. falciparum luciferase reporter growth, 96 h. AID 504834; note: potency is the fitted concentration of half-maximal effect; % is set by controls: 0 for no effect and ±100 for the full control effect
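Infected RBCs, 2% Hct / 0.05% parasitemia final; luciferase-reporter P. falciparum; cpd 96 h, 37 C, 5% CO2; luciferase detection reagent; luminescence.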
Shiga inhibitor: blocks Shiga toxin action in Vero cells. Vero cells, Shiga toxin protein synthesis inhibition reporter. inhibition, % at 38.7 µM. 290,000 compounds, 9.2% hits. AID 2315; in the data active = inhibition mostly above about 28%, no sharp cut-off; inactive = mostly below about 43%; note: 0% is about no effect
CHX counter: counter-screen for Shiga toxin inhibitors: cycloheximide protein synthesis inhibition | AID 2314 | 300,000 compounds, 12% hits | cell reporter, cycloheximide protein synthesis inhibition counterscreen | max response, %; in the data active = max response mostly above about 13%, no sharp cut-off; inactive = mostly below about 14%; note: read at 38.3 µM for the half of the compounds with a filed dose; 0% is about no effect
Pf growth 48h: inhibits P. falciparum growth in the first generation, 48 h | P. falciparum luciferase growth in erythrocytes, 48 h | Potency, µM (highest dose often 28.7 µM), for the others: at the top dose activity change, negative = inhibition, most hits filed as inhibitors | 310,000 compounds, 5.9% hits; note: potency is the fitted concentration of half-maximal effect; % is set by controls: 0 for no effect and ±100 for the full control effect
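Growth was read as firefly luciferase luminescence after a 48 h, 37 C, 5% CO2 exposure of compounds to reporter-bearing P. falciparum cultures (0.1% parasitemia, 2% hematocrit final) in Albumax-supplemented RPMI 1640.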
LmPK inhibitor: blocks Leishmania mexicana pyruvate kinase activity; Q27686; purified LmPK, Kinase-Glo ATP luminescence, 1 h; Potency, µM (titrated, usually from 57.5 µM), for the others: at the top dose activity change, negative = inhibition, usual class: inhibitors; 290,000 compounds, 0.37% hits; AID 1721; note: potency is the fitted concentration of half-maximal effect; % is set by controls: 0 for no effect and ±100 for the full control effect
Target sequence (Q27686 whole entry, looked up): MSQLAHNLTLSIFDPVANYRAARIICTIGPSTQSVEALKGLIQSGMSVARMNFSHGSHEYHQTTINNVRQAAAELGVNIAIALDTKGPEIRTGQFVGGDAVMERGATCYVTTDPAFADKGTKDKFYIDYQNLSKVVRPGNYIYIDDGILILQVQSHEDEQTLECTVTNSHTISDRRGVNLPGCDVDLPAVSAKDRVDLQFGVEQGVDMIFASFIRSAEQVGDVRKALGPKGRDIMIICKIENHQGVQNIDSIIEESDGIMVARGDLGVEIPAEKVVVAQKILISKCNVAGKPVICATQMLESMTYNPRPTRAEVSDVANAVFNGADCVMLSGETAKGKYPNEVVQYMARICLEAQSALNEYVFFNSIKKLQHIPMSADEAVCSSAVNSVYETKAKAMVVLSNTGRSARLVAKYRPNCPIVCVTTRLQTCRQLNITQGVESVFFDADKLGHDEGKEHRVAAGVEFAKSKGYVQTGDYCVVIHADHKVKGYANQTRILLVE
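In 50 mM imidazole pH 7.2 with 7 mM MgCl2, LmPK (0.1 nM) turned over PEP (0.5 mM) and ADP (0.1 mM) for 1 h at room temperature. Luciferase read-out of ATP.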
Starred values were filed as active, the others as inactive; i = inactive; ? = inconclusive; . = not tested or not shown; [ ] = dose if it differs, or a comment. Most compounds without a hit are left out; they make up all but 22% or so of the library. Unless noted, calls come from the whole dose curve; as a rule, active = well fitted inhibition curve with a large enough effect; inconclusive = small, poorly fitted or top-dose-only effect, or another doubt; inactive = no such curve, though single readings can be large or run the other way.

SMILES	Pf growth 96h	Shiga inhibitor	CHX counter	Pf growth 48h	LmPK inhibitor
O=c1c2[nH]c3ccccc3c2ncn1C1CCCCC1	52%	47	26*	433%	-3%
CCc1cc(/C(Cc2ccccn2)=N\Nc2ccccc2)c(O)cc1O	?	28	2	0%	5%
COc1cccc(NC(=O)N2CCCC2C(=O)NCc2ccccc2F)c1 (centres undefined)	10µM*	23	-1	15%	2%
O=C(O)CC1=C(Nc2ccccc2)C(=O)N(c2ccccc2)C1c1ccc(Br)cc1 (centres undefined)	?	79*	25*	15%	-7%
O=C(CN(C(=O)CNC(=O)c1ccco1)c1ccc(F)cc1)NC1CCCCC1	14%	-7	1	41%	-1%
CCc1ccc(OCc2ccccc2C(=O)Nc2ccc3nc(C)cc(N)c3c2)cc1	.	35*	27	.	.
CN1CCN(CC(O)Cn2c3ccccc3c3ccccc32)CC1 (centres undefined)	-2%	-1	-9	?	0%
CCOc1ccccc1-c1nc(-c2ccc(NC(=O)c3ccc(Br)o3)cc2)no1	29%	47	44*	2.9µM*	-6%
O=C(/C=C/c1ccccc1[N+](=O)[O-])NCCc1ccc(F)cc1	37%	69	24*	-6%[5.75 µM]	2%
O=C(CSc1ccc(Cl)cc1)N1CCN(c2c(Cl)cccc2[N+](=O)[O-])CC1	125%	46	56*	7%	8%
CCOC(=O)c1ccc(N2C(=O)c3cccc4c(C(=O)O)ccc(c34)C2=O)cc1	?	.	1	-6%	-5%
O=C(O)c1ccccc1-n1c(-c2ccccc2)cc2c1CCCC2=O	1%	8	1	13%	-1%
CC1CCCCN1CCNc1nc(=S)[nH]c2ccccc12 (centres undefined)	2.3µM*	-21	-3	3%	2%
Cc1csc2ncc(C(=O)Nc3ccon3)c(=O)n12	2.6µM*	9	1	18%	-6%
Cc1ccc(-c2nc(CS(=O)CC(=O)NCc3ccccc3)c(C)o2)cc1 (centres undefined)	-38%	-19	-6	.	1%
Clc1cccc(Cl)c1Cn1nnc(N2CCCC2)n1	12%	86*	23*	17%	4%
CCO[C@@H]1OC(C(=O)N2CCN(C)CC2)=C[C@H](C2CCCCC2)[C@H]1CCCO	-20%	-10	-4	-2%	2%
COc1ccc(C(=O)N/C(=C/c2cccs2)c2nc3ccccc3[nH]2)cc1OC	4.7µM*	-3	11	-19%	-2%
COc1cccc(N2CCN(CC(=O)Nc3ccc(S(=O)(=O)N4CCCCCC4)cc3)CC2)c1	?	.	.	12µM*	.
O=C(O)c1ccc(/C=N/Nc2ccc(C(F)(F)F)cn2)cc1	i	84*	35*	168%	-4%
CCN(CC)CCn1c(NCc2cc(OC)ccc2OC)nc2ccccc21	?	11	9	?	-2%
Nc1cnc(-c2ccccc2)nc1Cl	68%	13*	16	50%	-5%
O=C(OCC(=O)N1CCc2ccccc21)c1ccncc1	-27%	.	.	-16%	.
Clc1ccc2nc(-c3ccccc3)cn2c1	-22%	44*	34*	209%	?
Cc1cc(NC(=O)CCSc2nc(-c3ccco3)cc(C(F)(F)F)n2)n(-c2ccccc2)n1	-16%	3	1	12µM*	2%
SMILES	Pf growth 96h	Shiga inhibitor	CHX counter	Pf growth 48h	LmPK inhibitor
Cc1cccc(C)c1NC(=O)Cn1nc(-c2ccc(Cl)s2)ccc1=O	-9%	-2	-6	14%	-9%
Cc1ccc(S(=O)(=O)N2CCCOC2CNC(=O)C(=O)NCc2ccco2)cc1 (centres undefined)	?	-5	-6	6%	-4%
CC(=O)c1cccc(NC(=O)Oc2ccccc2)c1	-16%	-15	0	-2%	2%
C=CCN(c1ccccc1)S(=O)(=O)c1cccc(C(=O)Nc2nc3ccccc3[nH]2)c1	?	4	5	?	-5%
ONCc1ccccc1	.	1	4	.	.
CC(C)c1ccccc1NC(=O)COC(=O)COc1ccccc1[N+](=O)[O-]	26%	17	10	-3%	-1%
Nc1nc(N)nc(-c2ccccc2)n1	?	-10	0	12%	1%
CCCSc1ccc([C@H]2N[C@@](Cc3ccccc3)(C(=O)OC)[C@H]3C(=O)N(CC)C(=O)[C@@H]23)cc1	1µM*	.	.	1.5µM*	.
COc1ccc(C=C2C(=O)c3ccccc3C2=O)cc1O	12µM*	115*	38*	2%	?
CCC(CC)C(=O)c1c[nH]c(C(=O)N2CCN(c3ccccc3)CC2)c1	-3%	-8	-3	-3%	1%
Cc1ccc(C)c(OCC(O)CN2C(C)CCCC2C)c1 (centres undefined)	.	5	1	?	1%
N#CC1(NC(=O)CSc2nnc(C3CC3)n2C2CC2)CCCCC1	-18%	.	.	-20%	.
O=C1NC(=O)C(=Cc2ccc(-c3ccc(Cl)cc3)o2)C(=O)N1	37%	0	1	21%	-5%
Cc1cccc(OCCn2c(NC(=O)c3ccco3)nc3ccccc32)c1	32%	89*	26*	?	7%
Cc1cc(C)cc(OCC(=O)O/N=C(\N)c2cccnc2)c1	33%	34	16*	?	-4%
CCC(COC)NCc1cn(-c2ccc(OC)cc2)nc1-c1cccc(F)c1 (centres undefined)	?	9	-2	12µM*	7%
CCN1/C(=C/C=C/C=C/c2sc3ccccc3[n+]2CC)Sc2ccccc21	3.4µM*	-7	-1	3µM*	?
Cc1ccsc1C(=O)NCc1ccc(F)cc1	?	-5	2	-5%	-1%
O=C(CN(c1ccccc1Cl)S(=O)(=O)c1ccccc1)N/N=C/c1ccccc1C(=O)O	?	-2	-3	?	2%
COc1cccc(C2=Nn3c(nnc3-c3ccccc3C)SC2)c1	.	-8	-1	.	.
CN(C)c1ccc(C(=O)n2nnc3ccccc32)cc1	.	116*	57*	27%	-19%
CC(C)CNC(=S)N1CCN(C(c2ccccc2)c2ccccc2)CC1	2.1µM*	8	-5	?	2%
O=C1OCCN1C(=O)[C@H]1[C@H](c2ccc([N+](=O)[O-])cc2)C(c2ccc(F)cc2)=NN1c1ccc(Br)cc1	.	i	18	.	.
CC(C)(C)c1ccc(/C=C2\SC(=O)N(CCNC(=O)c3cccc(S(=O)(=O)N4CCOCC4)c3)C2=O)cc1	-49%	131*	69*	-36%	-2%
CCCC1CCc2c(sc(NC(=O)OCC)c2C#N)C1 (centres undefined)	12µM*	33	11	-27%	-3%
